Measurements taken from the OligoGym collection.
Also: reference of the scale not given here.

Each sequence was assayed against GOLGA1 (assay: pooled miR-30 sensor sort-seq; sequence = guide strand). Details: shRNA.
Sequence TTTACTTAGTTCCTGCTGCTGG has a sensor-assay potency score (higher = more potent) of 0.484. TATTTTACTTAGTTCCTGCTGC showed a sensor-assay potency score (higher = more potent) of 0.934. For TATGGTCTTATTTTTCTCCAGA, the sensor-assay potency score (higher = more potent) was -0.384.

Each sequence was assayed against GORASP1 in the same assay as above. Details: shRNA.
TTATACACCATCAGCTTCAAGG was tested, and the sensor-assay potency score (higher = more potent) was -1. Work on TGACTTGGAGTTATACACCATC yielded a sensor-assay potency score (higher = more potent) of -1.14. TACACCATCAGCTTCAAGGGCT gave a sensor-assay potency score (higher = more potent) of 0.394. Work on TTATCCTCCAACTTATGGGGGA yielded a sensor-assay potency score (higher = more potent) of -0.359. AATATTAGCATTGATACCCATT showed a sensor-assay potency score (higher = more potent) of -1.46. With TAACTCGCTGCACTGGAGGTGG the sensor-assay potency score (higher = more potent) was -0.397. Work on TCCATGTAGTCACTCTGCCTGG yielded a sensor-assay potency score (higher = more potent) of -1.3. Sequence TTCCACATCCAGCACATGCCAC has a sensor-assay potency score (higher = more potent) of -1.05. Sequence TGAAGATGGTTCCACATCCAGC has a sensor-assay potency score (higher = more potent) of -1.37. Sequence TTCAGTAGTGCCTTCAGGGTGT has a sensor-assay potency score (higher = more potent) of 0.45.

The sequences below were run against GP1BA in the same assay as above. Details: shRNA.
For TTTGGTATTGTATACAGCGAGT, the sensor-assay potency score (higher = more potent) was -0.992. TAGACGGGAAACTTGTCTGAAT was tested, and the sensor-assay potency score (higher = more potent) was -0.507. TAGTGGATTCTTGTGTTGGATG showed a sensor-assay potency score (higher = more potent) of -1.15. TTGGGGTCCATCTAGGTGGGAA was tested, and the sensor-assay potency score (higher = more potent) was -0.196. Sequence TTCAGCATTGTCCTGCAGCCAG has a sensor-assay potency score (higher = more potent) of -0.558. Sequence AACTTGACCACAGTCCTTGTGG has a sensor-assay potency score (higher = more potent) of 0.0455. Work on TTTGGCTGTCTAGAGAAGCAGT yielded a sensor-assay potency score (higher = more potent) of -0.816. Work on TTTCAGGTAGAGCTCTTGGAGT yielded a sensor-assay potency score (higher = more potent) of -0.846. With TAGAGGATCTCACAGTTGCATA the sensor-assay potency score (higher = more potent) was -1.69. With TATACAGCGAGTTCTCTTGGAG the sensor-assay potency score (higher = more potent) was -0.385. For TTGACCACAGTCCTTGTGGCAC, the sensor-assay potency score (higher = more potent) was -0.461. For ATTTTCAGCATTGTCCTGCAGC, the sensor-assay potency score (higher = more potent) was -0.496.

The sequences below were run against GP6 in the same assay as above. Details: shRNA.
Sequence ATTATTAGGATCACAGCCCCGA has a sensor-assay potency score (higher = more potent) of -0.0711. Sequence TTGCACAGGCTGATCTTGTTTT has a sensor-assay potency score (higher = more potent) of -0.638. Sequence TTTTGAGACAAAGTCAGGCTTC has a sensor-assay potency score (higher = more potent) of 0.424. Sequence TTTGTTGGTAGAGATGAGGTTT has a sensor-assay potency score (higher = more potent) of -0.205. In the case of TAGCATCGGTAGGTTCCGCTGT, the sensor-assay potency score (higher = more potent) is reported as -0.0169. In the case of TATTTTTTGAGACAAAGTCAGG, the sensor-assay potency score (higher = more potent) is reported as -1.21. For TTTTACACTAAGGAAAATGAAT, the sensor-assay potency score (higher = more potent) was -1.19. TTCGTTTGTGAATGAGACGGTC gave a sensor-assay potency score (higher = more potent) of 0.0865. For TAGCCCTGTACCATCTCTCGGG, the sensor-assay potency score (higher = more potent) was -0.328. For TTGTTTTCTAATGTGAAGGGAA, the sensor-assay potency score (higher = more potent) was -0.126.

What follows are sequences tested against GPAA1 in the same assay as above. Details: shRNA.
AAAACCAGCGCCAAGAACCAGG was tested, and the sensor-assay potency score (higher = more potent) was -1.17. With TTGAGGCGCAGCACTAGGCGGG the sensor-assay potency score (higher = more potent) was -0.543. In the case of TTCAGTGCCATCCAGCCCCTGT, the sensor-assay potency score (higher = more potent) is reported as -0.292. With TTCTGTTACCAGGAAGACGATA the sensor-assay potency score (higher = more potent) was -1.01. TTTCCGGGAGAAACTCTGCGTG showed a sensor-assay potency score (higher = more potent) of -0.575.
